Reference: PubChem BioAssay AID1159580 (chemical genetic matrix, 2015)
Several values for one entry are separate records, joined by “and”; a condition that tells them apart may be missing. Identical values can stand only once. The whole screen tested about 5,500 compounds, of which about 2,000 (36%) were called active. Roughly 18% stayed inconclusive and do not appear here. Rule as the data show it: active = normalized growth mostly below about 0.91 (no sharp cut-off); inconclusive = no clear call, values can overlap the other calls; inactive = mostly above about 0.92. Some of the results follow.

Test: chemical genetic growth profiling, strain panel (AID 1159580);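 also: tested at 20 µM; growth read once vehicle control cultures reached saturation at 30 °C; 1 = growth at the plate median or of vehicle wells; lower values mean less growth of the strain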
Settings: S. cerevisiae deletion strains, growth OD

Measured: normalized growth

Clc1ccc(COC(Cn2ccnc2)c2ccc(Cl)cc2Cl)c(Cl)c1 (configuration not stated)
active: locus YAL013W, strain DEP1, stronger effect = lower value 0.0568 | locus YAL021C, strain ccr4, stronger effect = lower value 0.0668 | locus YAL026C, strain drs2, stronger effect = lower value 0.0674 | locus YAL030W, strain snc1, stronger effect = lower value 0.0581 | locus YBL061C, strain skt5, stronger effect = lower value 0.0608 | locus YBR009C, strain hhf1, stronger effect = lower value 0.0655 | locus YBR021W, strain FUR4, stronger effect = lower value 0.0874 | locus YBR023C, strain chs3, stronger effect = lower value 0.0682 | locus YBR171W, strain sec66, stronger effect = lower value 0.0803 | locus YBR229C, strain ROT2, stronger effect = lower value 0.0268 | locus YBR231C, strain swc5, stronger effect = lower value 0.0764 | locus YBR279W, strain paf1, stronger effect = lower value 0.0803 | locus YCL011C, strain gbp2, stronger effect = lower value 0.0572 | locus YCL016C, strain dcc1, stronger effect = lower value 0.0647 | locus YCL029C, strain bik1, stronger effect = lower value 0.0612 | locus YCL061C, strain MRC1, stronger effect = lower value 0.065 | locus YCL069W, strain vba3, stronger effect = lower value 0.0638 | locus YCR088W, strain abp1, stronger effect = lower value 0.0654 | locus YDL005C, strain med2, stronger effect = lower value 0.0803 | locus YDL035C, strain GPR1, stronger effect = lower value 0.0505 | locus YDL040C, strain nat1, stronger effect = lower value 0.0613 | locus YDL074C, strain BRE1, stronger effect = lower value 0.0763 | locus YDL101C, strain DUN1, stronger effect = lower value 0.0503 | locus YDL134C, strain PPH21, stronger effect = lower value 0.0516 | locus YDL185W, strain tfp1, stronger effect = lower value 0.0554 | locus YDL192W, strain arf1, stronger effect = lower value 0.0597 | locus YDR001C, strain nth1, stronger effect = lower value 0.0613 | locus YDR069C, strain doa4, stronger effect = lower value 0.065 | locus YDR101C, strain arx1, stronger effect = lower value 0.0587 | locus YDR137W, strain rgp1, stronger effect = lower value 0.111 | locus YDR150W, strain NUM1, stronger effect = lower value 0.0575 | locus YDR159W, strain sac3, stronger effect = lower value 0.0885 | locus YDR162C, strain NBP2, stronger effect = lower value 0.0451 | locus YDR195W, strain ref2 0.126 | locus YDR297W, strain sur2, stronger effect = lower value 0.0574 | locus YDR318W, strain mcm21, stronger effect = lower value 0.0643 | locus YDR334W, strain swr1, stronger effect = lower value 0.0662 | locus YDR335W, strain msn5, stronger effect = lower value 0.0617 | locus YDR388W, stronger effect = lower value 0.056 | locus YDR392W, strain spt3, stronger effect = lower value 0.101 | locus YDR502C, strain sam2, stronger effect = lower value 0.0624 | locus YEL003W, strain gim4, stronger effect = lower value 0.0564 | locus YEL037C, strain rad23, stronger effect = lower value 0.0601 | locus YEL061C, strain CIN8 (second series), stronger effect = lower value 0.0638 | locus YEL061C, strain CIN8, stronger effect = lower value 0.0482 | locus YER015W, strain faa2, stronger effect = lower value 0.0604 | locus YER016W, strain bim1, stronger effect = lower value 0.0607 | locus YER110C, stronger effect = lower value 0.0744 | locus YER111C, strain swi4, stronger effect = lower value 0.0809 | locus YER155C, strain BEM2 (second series), stronger effect = lower value 0.0947 | locus YER155C, strain BEM2, stronger effect = lower value 0.0667 | locus YER167W, strain BCK2, stronger effect = lower value 0.0577 | locus YFR010W, strain ubp6, stronger effect = lower value 0.0709 | locus YGL078C, strain dbp3, stronger effect = lower value 0.0696 | locus YGL086W, strain mad1, stronger effect = lower value 0.0583 | locus YGL167C, strain pmr1, stronger effect = lower value 0.0799 | locus YGL173C, strain kem1, stronger effect = lower value 0.072 | locus YGL227W, strain vid30, stronger effect = lower value 0.067 | locus YGL240W, strain doc1, stronger effect = lower value 0.0883 | locus YGL248W, strain PDE1, stronger effect = lower value 0.0461 | locus YGL253W, strain hxk2, stronger effect = lower value 0.0558 | locus YGR078C, strain PAC10, stronger effect = lower value 0.0558 | locus YGR135W, strain pre9, stronger effect = lower value 0.0676 | locus YGR229C, strain SMI1, stronger effect = lower value 0.0622 | locus YGR252W, strain gcn5, stronger effect = lower value 0.155 | locus YHR013C, strain ard1, stronger effect = lower value 0.106 | locus YHR027C, strain rpn1, stronger effect = lower value 0.0625 | locus YHR030C, strain SLT2, stronger effect = lower value 0.0509 and 0.102 | locus YHR079C, strain IRE1 (second series), stronger effect = lower value 0.0623 | locus YHR079C, strain IRE1, stronger effect = lower value 0.124 | locus YHR094C, strain hxt1, stronger effect = lower value 0.0654 | locus YHR129C, strain ARP1, stronger effect = lower value 0.0576 | locus YHR142W, strain chs7, stronger effect = lower value 0.0767 | locus YHR200W, strain rpn10, stronger effect = lower value 0.0606 | locus YIL066C, strain RNR3, stronger effect = lower value 0.0442 | locus YIL073C, strain SPO22, stronger effect = lower value 0.115 | locus YIL125W, strain kgd1, stronger effect = lower value 0.0693 | locus YIR030C, strain dcg1, stronger effect = lower value 0.0593 | locus YJL092W, strain hpr5, stronger effect = lower value 0.061 | locus YJL095W, strain BCK1 (second series), stronger effect = lower value 0.059 | locus YJL095W, strain BCK1, stronger effect = lower value 0.0515 and 0.106 | locus YJL115W, strain asf1, stronger effect = lower value 0.0748 | locus YJL129C, strain trk1, stronger effect = lower value 0.0933 | locus YJL134W, strain LCB3, stronger effect = lower value 0.0457 | locus YJL154C, strain vps35, stronger effect = lower value 0.062 | locus YJL164C, strain tpk1, stronger effect = lower value 0.0667 | locus YJL166W, strain qcr8, stronger effect = lower value 0.0609 | locus YJL168C, strain set2, stronger effect = lower value 0.0574 | locus YJL187C, strain SWE1 (second series), stronger effect = lower value 0.0406 | locus YJL187C, strain SWE1, stronger effect = lower value 0.0602 | locus YJR043C, strain POL32, stronger effect = lower value 0.0602 | locus YJR066W, strain TOR1, stronger effect = lower value 0.0025
